Pf growth 96h: P. falciparum growth inhibition at 96 hour, primary screen for plastid delayed-death inhibitors; AID 504834; hit rate 6.9% among 320,000; Potency, µM (series often up to 28.7 µM), for the others: at the top dose activity change, negative = inhibition, most hits filed as inhibitors; P. falciparum luciferase reporter growth, 96 h; further: on the % scale 0 is the no-effect control and ±100 the full control effect
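Two parasite generations (96 h, 37 C, 5% CO2) of compound exposure in infected erythrocytes (0.05% parasitemia, 2% hematocrit). Luciferase-reporter P. falciparum; decreased luminescence indicates inhibited growth, aimed at apicoplast-acting delayed death.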
Sm TGR inh: blocks Schistosoma mansoni thioredoxin glutathione reductase; Q962Y6; Potency, µM (doses to about 114 µM), without a hit: at the top dose activity change, negative = inhibition, usual class: inhibitors; hit rate 3% among 360,000; purified TGR, DTNB reduction, TNB absorbance 405 nm; AID 485364; further: on the % scale 0 is the no-effect control and ±100 the full control effect; nearly all actives have a fitted effect of over 60% in size
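First, TGR (20 nM dispensed) and NADPH were mixed with compound. Second, a 15 min room-temperature incubation followed. Third, further NADPH and then DTNB were added to start the reaction. Finally, TNB absorbance was monitored kinetically.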
AMA1-RON2 inh: disrupts binding of P. falciparum AMA1 to RON2; AlphaScreen AMA1-biotinylated RON2 peptide binding; Potency, µM (series often up to 58.2 µM), for inactives: at the top dose activity change, negative = inhibition, usual class: inhibitors; hit rate 0.2% among 360,000;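 further: 0% = vehicle wells and -100% = peptide control; nearly all actives have a fitted effect of over 45% in size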
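AMA1 (3D7) with his tag at 25 nM final met compounds first, then biotinylated RON2 peptide at 25 nM; detection used donor plus acceptor beads, 10 µg/mL apiece, read by AlphaScreen after 30 min at room temperature.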
NS1 function inh: inhibitors of influenza NS1 protein function. AID 2326. Potency, µM (series often up to 46.1 µM), without a hit: at the highest dose activity, positive = more growth. hit rate 0.4% among 270,000; calls by dose curve; further: actives are rising curves; nearly all actives have a fitted effect of over 50% in size
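Compounds were scored for reversing the slow growth caused by influenza A NS1 in S. cerevisiae, measured by optical density at 600 nm. Assay medium contained 2% galactose at pH 6.0; NS1-free yeast of the same strain were the positive control.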
Pf growth 48h: inhibits P. falciparum growth in the first generation, 48 h. AID 504832. Potency, µM (top dose mostly 28.7 µM), without a hit: top-dose activity change, negative = inhibition, usual class: inhibitors. P. falciparum luciferase growth in erythrocytes, 48 h. hit rate 5.9% among 310,000; further: on the % scale 0 is the no-effect control and ±100 the full control effect
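First compound was added to culture medium, then infected red cells at 0.1% parasitemia and 2% hematocrit (final). After incubation at 37 C under 5% CO2, luciferase detection reagent was dispensed and light output recorded.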
Starred values were filed as active, the others as inactive; ? = inconclusive; . = not tested or not shown; ! = not active in a repeat; [ ] = dose if it differs, or a comment. Rows were chosen to be rich in hits. Some 11% of all compounds tested hit in one or more screens of this group. Unless noted, the call rests on the fitted dose curve; in most records, active means well fitted curve in the direction sought with a large enough effect; inconclusive means small, poorly fitted or top-dose-only effect, or another doubt; inactive means no such curve, though single readings can be large; an effect the other way counts as inactive or inconclusive. Potency means the concentration at half of the fitted maximal effect.

SMILES	Pf growth 96h	Sm TGR inh	AMA1-RON2 inh	NS1 function inh	Pf growth 48h
CCN1CCN(c2ccc(NC(=O)c3cccc(OCc4ccccc4)c3)cc2)CC1	-102%	0%	-27%	-8%	.
COc1ccc(C2NC(=S)N(c3ccccc3)C(C)=C2C(=O)Nc2ccccc2)cc1 (stereo not given)	?	7%	33%	?	.
Cc1cc(-c2nnc(CSc3nnc(NC(=O)c4ccc(C(C)(C)C)cc4)s3)o2)ccc1[N+](=O)[O-]	91%	-1%	-14%	0%	53%
CN(C)S(=O)(=O)c1ccc(N2CCN(S(=O)(=O)c3ccc(F)cc3)CC2)c(Cl)c1	8.3µM*	8%	0%	-37%	7.4µM*
NC(=O)OCC(O)COc1ccc(Cl)cc1 (stereo not given)	18%	-4%	-3%	.	3%
CC1CCN(S(=O)(=O)c2ccc3c(c2)N(CC(=O)NCc2cccnc2)C(=O)CS3)CC1	102%	-29%	1%	-7%	-19%
COc1ccc(S(=O)(=O)N(C)C)cc1NCC(=O)Nc1ccc(Br)c(C)c1	?	-3%	-26%	.	10µM*
COc1cc(NC(=O)Cn2ccsc2=N)c(C)cc1[N+](=O)[O-]	?	-33%	-5%	-1%	-21%
CCCCCOc1ccc(NC(=O)C(=O)NCC2CCCN2CC)cc1 (stereo not given)	61%	23%	-3%	3%	-24%
CCn1cc(C(=O)NCCc2ccc(Cl)cc2)c(=O)c2cc(S(=O)(=O)N(C)C3CCCCC3)ccc21	.	-14%	.	.	.
CCOC(=O)Cc1csc(NC(=O)C(C)c2ccc([N+](=O)[O-])cc2)n1 (stereo not given)	23%	5%	-14%	.	9.3µM*
Fc1cccc(Cc2c(-c3cccc(Cl)c3)nc3c(Cl)cc(C(F)(F)F)cn23)c1	.	.	22%	.	.
COc1ccc(CNS(=O)(=O)c2c(C)[nH]c(C)c2C(=O)N2CCCCC2)cc1	14%	-19%	-1%	-10%	-1%
CCOC(=O)c1cc(OC)c2cccc(CN3CCC(C)(C(=O)NCCOC)C3)c2c1 (stereo not given)	.	.	-4%	.	.
Cc1cccc(Nc2nnc(SCC(=O)Nc3ccccc3[N+](=O)[O-])s2)c1C	?	-2%	29%	-3%	?
O=C(NCCN1C(=O)S/C(=C\c2cccnc2)C1=O)C1=NN(c2ccccc2)C(=O)CC1	-1%	-9%	8%	-3%	-7%
COc1ccccc1NC(=O)c1ccc(NC(=O)CSc2nnnn2C)cc1	1%	5.6µM*	4%	-12%	?
CC(=O)N1CCN(C(=O)c2ccc(-c3cccc(C(F)(F)F)c3)o2)CC1	?	32µM*	-6%	.	3%
O=C(CSc1nc2c(sc3ccccc32)c(=O)n1Cc1ccco1)NCC1CCCO1 (stereo not given)	9.3µM*	0%	15%	-6%	8.3µM*
CN1CCN(C(=O)C2=C[C@@H](c3ccc(Br)cc3)C[C@@H](OCc3ccc(CO)cc3)O2)CC1	?	-30%	-5%	0%	?
CC(Oc1cccc(Cl)c1)C(=O)Nc1ccccc1N1CCCC1 (stereo not given)	?	-14%	?	.	?
COc1cccc(-c2cc(C(=O)N3CCN(C(=O)c4ccco4)CC3)on2)c1	?	-32%	-6%	-19%	3%
O=c1cc(-c2ccccc2)[nH]c2ccc(F)cc12	1.5µM*	-12%	-2%	5%	0.59µM*
Cc1cc(C)c(CN2CCC(n3nccc3NC(=O)CCOc3ccccc3)CC2)cc1C	13µM*	-10%	-12%	-12%	?
CCOc1cc(-c2c(C#N)c(N)nc3c2CCCC3C)ccc1O (stereo not given)	2.9µM*	-14%	-1%	-33%	-24%
SMILES	Pf growth 96h	Sm TGR inh	AMA1-RON2 inh	NS1 function inh	Pf growth 48h
COc1ccc(OCCN(C)C(=O)c2cccc(S(=O)(=O)N(C)c3ccccc3)c2)cc1	?	3%	-20%	.	?
Oc1ccccc1N1CCN(CC(O)COC2CCCc3ccccc32)CC1 (stereo not given)	?	4%	12%	0%	9.3µM*
COc1cc(N=Nc2cccc(S(N)(=O)=O)c2)c2ccccc2c1N	2.9µM*	56µM*	-25%	-3%	4.1µM*
CCCc1nc2ccc(Br)cc2c(=O)n1-c1ccc([N+](=O)[O-])c(C(F)(F)F)c1	34%	-4%	-8%	0%	12µM*
COC(=O)c1cc(NS(=O)(=O)c2cc(Br)cc3c2N(C(C)=O)CC3)cc(C(=O)OC)c1	.	4%	.	.	.
Cc1cc(C)cc(NC(=O)CCCn2nc(C)c3c(C)n(-c4ccccc4)nc3c2=O)c1	13µM*	3%	-10%	2%	9%
CCOc1ccc(-c2cc(OC(=O)c3ccccc3)c3c(C)oc(C)c3c(=O)c2)cc1	.	50µM*	.	.	.
CCN1CCN(c2ccc(S(=O)(=O)N3CCCCC3)cc2NC(=O)COc2ccc(Cl)c(C)c2)CC1	?	-18%	-5%	23%	4.7µM*
CC(C)Oc1ccc(S(=O)(=O)N2CCCCC2)cc1NC(=O)C1CSC2(C)CCC(=O)N12 (stereo not given)	?	-1%	-2%	.	12µM*
O=C(COC(=O)Cc1cccc(C(F)(F)F)c1)Nc1ccc2[nH]c(=O)[nH]c2c1	20%	-3%	7%	.	11%
O=C(COC(=O)C1CC2CCCC(C1)C2=O)Nc1cccc(F)c1 (stereo not given)	-27%	-8%	2%	.	-13%
O=C(NC(=S)Nc1ccc(CN2CCOCC2)cc1)c1ccc(-c2ccc(Br)cc2)o1	?	?	3%	0%	13µM*
O=S(=O)(Nc1nc2ccccc2nc1-[n+]1ccccc1)c1ccc(Cl)cc1	?	-1%	-10%	-5%	-17%
COc1ccc(OCC(=O)NCC(c2cccs2)N2CCOCC2)cc1 (stereo not given)	0%	-14%	-4%	.	-7%
CCCCOc1ccc(-c2nc(=S)[nH][nH]2)cc1	12µM*	-10%	74%	1%	.
Cc1ccc(S(=O)(=O)CCC(=O)Nc2ccc(S(=O)(=O)N(C)C)cc2)cc1	?	?	.	.	-30%
CCN(CC)C(=O)c1ccc(NC(=O)c2cn(-c3ccccc3)nc2-c2ccc(OC)cc2)cc1	7.4µM*	-3%	-2%	15%	?
COC(=O)C(CCSC)NC(=O)Cn1ncc2c(=O)oc3ccc(C)cc3c21 (stereo not given)	15µM*	-11%	10%	-11%	24%
Cc1ccc(NC(=O)CN2C(=O)S/C(=C\c3ccccn3)C2=O)cc1C	10µM*	-2%	0%	7%	-13%
C=CCOC(=O)C1=C(C)NC(SCC(=O)NC(=O)OCC)=C(C#N)C1c1cccnc1 (stereo not given)	4%	40µM*	15%	3%	10µM*
CNc1nc(SCc2ccc(C)cc2)nc2c1CCCC2	13µM*	19%	3%	-155%	7.4µM*
COc1ccc(CNC(=O)Cc2c(C)c3cc4c(C)coc4c(C)c3oc2=O)cc1OC	.	6%	.	.	.
O=C(CCCN1C(=O)/C(=C/c2ccc(F)cc2)SC1=S)NCCCn1ccnc1	9.3µM*	-17%	15%	3%	?
COc1ccccc1NC(=O)Cc1noc(CN(C)Cc2cccs2)n1	5.9µM*	-4%	9%	-12%	-22%
